“And” between values parts separate entries of the source, which are not always exact repeats. Identical values can stand only once. The whole screen tested about 5,500 compounds, of which about 2,000 (36%) were called active. Inconclusive results (about 18%) are left out. Rule as the data show it: active = normalized growth mostly below about 0.91 (no sharp cut-off); inconclusive = no clear call, values can overlap the other calls; inactive = mostly above about 0.92. This is one part of the list.
Assay: chemical genetic growth profiling, strain panel (AID 1159580);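 also: tested at 20 µM; growth read once vehicle control cultures reached saturation at 30 °C; 1 = growth at the plate median or of vehicle wells; lower values mean less growth of the strain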
Settings: S. cerevisiae deletion strains, growth OD

Measured: normalized growth

C=C1c2cccc(O)c2C(O)=C2C(=O)[C@]3(O)C(O)=C(C(N)=O)C(=O)[C@@H](N(C)C)[C@@H]3[C@@H](O)[C@H]12
inactive: locus YAL013W, strain DEP1, stronger effect = lower value 0.997 | locus YAL021C, strain ccr4, stronger effect = lower value 1.02 | locus YAL026C, strain drs2, stronger effect = lower value 1.01 | locus YAL030W, strain snc1, stronger effect = lower value 1.01 | locus YBL061C, strain skt5, stronger effect = lower value 1.01 | locus YBR009C, strain hhf1, stronger effect = lower value 1 | locus YBR021W, strain FUR4, stronger effect = lower value 1.01 | locus YBR023C, strain chs3, stronger effect = lower value 1 | locus YBR171W, strain sec66, stronger effect = lower value 1.02 | locus YBR229C, strain ROT2, stronger effect = lower value 0.987 | locus YBR231C, strain swc5, stronger effect = lower value 1.02 | locus YBR279W, strain paf1, stronger effect = lower value 1.01 | locus YCL011C, strain gbp2, stronger effect = lower value 1.01 | locus YCL016C, strain dcc1, stronger effect = lower value 1.02 | locus YCL029C, strain bik1, stronger effect = lower value 0.965 | locus YCL061C, strain MRC1, stronger effect = lower value 1.02 | locus YCL069W, strain vba3, stronger effect = lower value 1.01 | locus YCR088W, strain abp1, stronger effect = lower value 0.997 | locus YDL005C, strain med2, stronger effect = lower value 1.02 | locus YDL035C, strain GPR1, stronger effect = lower value 0.98 | locus YDL040C, strain nat1, stronger effect = lower value 1.02 | locus YDL074C, strain BRE1, stronger effect = lower value 0.962 | locus YDL101C, strain DUN1, stronger effect = lower value 0.978 | locus YDL134C, strain PPH21, stronger effect = lower value 1.01 | locus YDL185W, strain tfp1, stronger effect = lower value 0.925 | locus YDL192W, strain arf1, stronger effect = lower value 0.971 | locus YDR001C, strain nth1, stronger effect = lower value 1.01 | locus YDR069C, strain doa4, stronger effect = lower value 1.01 | locus YDR101C, strain arx1, stronger effect = lower value 0.957 | locus YDR137W, strain rgp1, stronger effect = lower value 0.927 | locus YDR150W, strain NUM1, stronger effect = lower value 0.99 | locus YDR159W, strain sac3, stronger effect = lower value 1.01 | locus YDR162C, strain NBP2, stronger effect = lower value 0.981 | locus YDR195W, strain ref2 0.997 | locus YDR297W, strain sur2, stronger effect = lower value 1.01 | locus YDR318W, strain mcm21, stronger effect = lower value 0.975 | locus YDR334W, strain swr1, stronger effect = lower value 1.01 | locus YDR335W, strain msn5, stronger effect = lower value 1.01 | locus YDR388W, stronger effect = lower value 0.991 | locus YDR392W, strain spt3, stronger effect = lower value 0.957 | locus YDR502C, strain sam2, stronger effect = lower value 1 | locus YEL003W, strain gim4, stronger effect = lower value 1 | locus YEL037C, strain rad23, stronger effect = lower value 1.01 | locus YEL061C, strain CIN8 (second series), stronger effect = lower value 1.01 | locus YEL061C, strain CIN8, stronger effect = lower value 0.988 | locus YER015W, strain faa2, stronger effect = lower value 0.991 | locus YER016W, strain bim1, stronger effect = lower value 0.946 | locus YER110C, stronger effect = lower value 0.997 | locus YER111C, strain swi4, stronger effect = lower value 1.01 | locus YER155C, strain BEM2 (second series), stronger effect = lower value 0.966 | locus YER155C, strain BEM2, stronger effect = lower value 1.01 | locus YER167W, strain BCK2, stronger effect = lower value 0.992 | locus YFR010W, strain ubp6, stronger effect = lower value 1.02 | locus YGL078C, strain dbp3, stronger effect = lower value 0.993 | locus YGL086W, strain mad1, stronger effect = lower value 0.993 | locus YGL167C, strain pmr1, stronger effect = lower value 1.02 | locus YGL173C, strain kem1, stronger effect = lower value 1.01 | locus YGL227W, strain vid30, stronger effect = lower value 1.01 | locus YGL240W, strain doc1, stronger effect = lower value 1.03 | locus YGL248W, strain PDE1, stronger effect = lower value 0.979 | locus YGL253W, strain hxk2, stronger effect = lower value 1.01 | locus YGR078C, strain PAC10, stronger effect = lower value 0.928 | locus YGR135W, strain pre9, stronger effect = lower value 0.987 | locus YGR229C, strain SMI1, stronger effect = lower value 0.947 | locus YGR252W, strain gcn5, stronger effect = lower value 1.11 | locus YHR013C, strain ard1, stronger effect = lower value 1.02 | locus YHR027C, strain rpn1, stronger effect = lower value 1.01 | locus YHR030C, strain SLT2, stronger effect = lower value 0.994 and 0.979 | locus YHR079C, strain IRE1 (second series), stronger effect = lower value 0.982 | locus YHR079C, strain IRE1, stronger effect = lower value 0.978 | locus YHR094C, strain hxt1, stronger effect = lower value 0.992 | locus YHR129C, strain ARP1, stronger effect = lower value 0.982 | locus YHR142W, strain chs7, stronger effect = lower value 1.05 | locus YHR200W, strain rpn10, stronger effect = lower value 0.97 | locus YIL066C, strain RNR3, stronger effect = lower value 0.948 | locus YIL073C, strain SPO22, stronger effect = lower value 0.945 | locus YIL125W, strain kgd1, stronger effect = lower value 0.989 | locus YIR030C, strain dcg1, stronger effect = lower value 1 | locus YJL092W, strain hpr5, stronger effect = lower value 1.01 | locus YJL095W, strain BCK1 (second series), stronger effect = lower value 1.02 | locus YJL095W, strain BCK1, stronger effect = lower value 0.899 and 0.972 | locus YJL115W, strain asf1, stronger effect = lower value 1.03 | locus YJL129C, strain trk1, stronger effect = lower value 1.04 | locus YJL134W, strain LCB3, stronger effect = lower value 0.992 | locus YJL154C, strain vps35, stronger effect = lower value 1.04 | locus YJL164C, strain tpk1, stronger effect = lower value 0.983 | locus YJL166W, strain qcr8, stronger effect = lower value 1.02 | locus YJL168C, strain set2, stronger effect = lower value 0.982 | locus YJL187C, strain SWE1 (second series), stronger effect = lower value 0.929 | locus YJR043C, strain POL32, stronger effect = lower value 0.923 | locus YJR066W, strain TOR1, stronger effect = lower value 0.913
